Test results from ChEMBL document CHEMBL3988442, “University of Dundee, Small-Polar-MMV Screening Library” (2021).

What was measured:
[1] = target: T1, Aspartate--tRNA(Asp/Asn) ligase (Mycobacterium tuberculosis (strain ATCC 25618 / H37Rv)) (UniProt P9WFW3); assay: Assay for Asp RNA synthetase-1 from Mycobacterium tuberculosis; format: functional; set-up: scale not given: direction of the effect not stated beside the values; details: 30 µM; further: in the data most compounds retested in dose-response had high values
T1 sequence (whole entry): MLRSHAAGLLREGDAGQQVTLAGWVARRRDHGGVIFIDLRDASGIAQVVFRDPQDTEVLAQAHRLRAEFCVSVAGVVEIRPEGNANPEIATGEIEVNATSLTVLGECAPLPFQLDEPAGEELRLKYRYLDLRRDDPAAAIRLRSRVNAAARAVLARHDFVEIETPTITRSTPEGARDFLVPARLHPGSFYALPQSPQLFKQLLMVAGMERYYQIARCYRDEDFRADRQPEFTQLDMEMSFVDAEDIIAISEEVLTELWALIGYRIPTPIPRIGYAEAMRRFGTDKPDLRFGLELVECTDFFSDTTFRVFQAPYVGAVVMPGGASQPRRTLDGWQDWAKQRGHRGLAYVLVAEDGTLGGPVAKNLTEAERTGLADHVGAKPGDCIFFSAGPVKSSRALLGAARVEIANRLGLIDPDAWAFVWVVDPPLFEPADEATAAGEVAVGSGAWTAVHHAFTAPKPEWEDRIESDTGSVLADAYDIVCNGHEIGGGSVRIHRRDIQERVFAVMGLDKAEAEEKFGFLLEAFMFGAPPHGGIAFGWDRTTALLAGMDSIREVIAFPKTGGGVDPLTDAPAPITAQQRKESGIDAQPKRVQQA

[2] = target: Shiga toxin 2 (Escherichia coli O157:H7) (UniProt P09385+P09386); assay: E. coli 0.157:H7 Shiga Toxin SOP - stx2 screening assay; format: functional; set-up: scale not given: direction of the effect not stated beside the values; details: 30 µM

Compound | Percent Effect [1] | Percent Effect [2]
Cc1nc(C)n(CC2CCCN(c3ncnc4[nH]ccc34)C2)n1 (configuration not stated) | -1.82% | 2.99%
COc1ncccc1NC(=O)C1CC(=O)N(Cc2ccccn2)C1 (configuration not stated) | 1.2% | -0.103%
CCN(CC1CCOC1)C(=O)Nc1ccc(OC)nc1 (configuration not stated) | 4.72% | -156%
Cc1n[nH]c(C)c1NC(=O)CN1CCc2c(nc(C3CC3)n2C)C1 | 4.55% | -6.27%
Cc1nc(CN(C)C2CCN(CC(=O)NC3CCOCC3)C2)no1 (configuration not stated) | -1.22% | 17.1%
CCOCCN1CCCC(c2cc(C(N)=O)[nH]n2)C1 (configuration not stated) | -2.28% | -7.08%
COc1ccc(C(=O)N2CCCCC2Cn2cccn2)c(F)c1 (configuration not stated) | 3.52% | -7.04%
CN(Cc1nccn1CC(F)(F)F)C(=O)c1ccc(F)cc1F | 1.98% | 9.03%
CC1CCN(C(=O)CN(Cc2ccco2)C2CC2)CC1 | 0.548% | -5.22%
O=C(c1cc(C2CC2)on1)N1CC[C@]2(C[C@H](Oc3cccnc3)CO2)C1 | 6.67% | 7.42%
COc1ccc(CNC2CCN(CCc3ccncc3)CC2)cc1O | 5.98% | -49.6%
Cc1ccc(C(CNCc2cnn(C(C)C)c2)N2CCOCC2)s1 (configuration not stated) | -4.07% | -11%
O=C(NC(CO)CO)c1coc(COc2cccc(F)c2)n1 | -1.14% | -3.72%
N#Cc1ccc(NCCNc2ccc(C(F)(F)F)cn2)nc1 | -3.59% | 45.1%
Cn1cc(C(=O)CC2CCCN2C(=O)c2cncc3ccccc23)cn1 (configuration not stated) | -4.82% | -3.94%
Cc1noc([C@H]2C[C@@H]3CCN(C(=O)C4CCOCC4)C[C@H]3O2)n1 | 1.08% | -0.561%
CC(C)C(=O)NCC(=O)N(C)C1CCCN(CCc2ccccc2)C1 (configuration not stated) | -0.948% | -14.4%
COc1ccc(Nc2nc3c(C)nn(C)c3c(=O)n2C)c(OC)c1 | 6.63% | -34.2%
CCc1noc(C)c1C(=O)N1CCCC1c1c(C)nn(C)c1OC (configuration not stated) | -3.25% | 5.57%
CCO[C@@H]1CO[C@@]2(CCCN(C(=O)COc3ccccc3OC)C2)C1 | 1.03% | -25.3%
Cn1c(C2CC2)nc2c1CCN(CCOc1ccc(C#N)cc1)C2 | 3.25% | -7.77%
CCc1noc(CN2CCN(C(=O)N(C)C)CC2)n1 | -1.26% | 5.9%
CCc1cc(NCCNc2cccnc2)n2nccc2n1 | 0.0112% | -5.46%

Compound | Percent Effect [1] | Percent Effect [2]
Cc1noc(NC(=O)c2ccc(Br)s2)n1 | 2.08% | 49.8%
O=C(NCCNc1ncccn1)N(Cc1ccc(F)cc1F)C1CC1 | -3.51% | 12.1%
CN(C)S(=O)(=O)N1CC[C@]2(C[C@H](Oc3cccnc3)CO2)C1 | 9.53% | -27.2%
Cc1cnn(CCC(=O)N2CCN(c3ncccc3Cl)CC2)c1 | -7% | 13.3%
CCc1nc(NCCCOC)c2c(n1)c(C)nn2C | -8.39% | -21.6%
Cc1cc(C(=O)N2C[C@@H]3[C@@H](C2)OCC(=O)N3CC2CC2)no1 | 9.42% | -55.2%
Cc1ccn(CCC(=O)N2CCOC(c3nc(-c4cccs4)no3)C2)n1 (configuration not stated) | -0.897% | 37.2%
N#Cc1ccnc(N2CCN(C(=O)Cc3ccc4c(c3)CCO4)CC2)c1 | 0.144% | 6.14%
Cc1cc(C)n(CC2CCCN2C(=O)c2ccc3[nH]nnc3c2)n1 (configuration not stated) | 3.71% | -26.6%
Cc1cccnc1NC(=O)NCc1ccc(N2CCNC(=O)C2)cc1 | 5.31% | -63.3%
Cc1nn(C)c(C)c1CNCc1ccc(N2CCOCC2)nc1 | 2.11% | -24.1%
CC(C)c1nnc2n1CCN(C(=O)c1ccc(OCC(N)=O)cc1)C2 | -5.82% | -6.36%
Cc1ccc(-c2nc(CNCC3CN(C)CCO3)cs2)o1 (configuration not stated) | 1.27% | -23.7%
CCOCCCC(=O)NCCC(=O)N1CCN(c2ccccn2)CC1 | 0.809% | -65.6%
CC(=O)c1cccc(S(=O)(=O)N2CSCC2C(=O)NCC(F)(F)F)c1 (configuration not stated) | -1.82% | -13.6%
Cn1cnc2c1CCN(Cc1nc(COc3ccc(F)cc3)no1)C2 | 2.19% | 19%
CC1(NC(=O)Cc2csc(C(C)(C)C)n2)CCS(=O)(=O)C1 (configuration not stated) | -6.9% | -10.1%
O=C(Cn1cccnc1=O)NC(Cc1ccsc1)c1ccccn1 (configuration not stated) | -3.14% | -4.55%
Cc1cc(C2CCCN(C(=O)CN3CCN(C)CC3)C2)n[nH]1 (configuration not stated) | -0.728% | 13.2%
O=C(c1ccsc1)N1CCCC(c2cc(C(F)(F)F)[nH]n2)C1 (configuration not stated) | 7.19% | 28%
CC(=O)N(Cc1noc(C)n1)C1CCN(Cc2ccccc2C#N)C1 (configuration not stated) | 2.26% | -3.66%
Cn1c(CN2CCN(CC3CC3)CC2)nnc1C1CCC1 | 8.05% | -37.5%
O=C(CCCOc1ccc(F)cc1F)N1CCCC1Cn1cccn1 (configuration not stated) | -7.61% | 17.6%
